VACV mCherry inh – qHTS for Stage-Specific Inhibitors of Vaccinia Orthopoxvirus: mCherry Reporter Primary qHTS | Vaccinia virus mCherry reporter infection, fluorescence | Potency, µM (highest dose often 36.5 µM), inactives show at the highest dose activity change, negative = inhibition, hits mostly inhibitors | 310,000 compounds, 0.63% hits; calls by dose curve; tested in A549 cells; further: nearly all actives have a fitted effect of over 35% in size
AMA1-RON2 inh – qHTS for Inhibitors of AMA1-RON; Towards Development of Antimalarial Drug Lead: Primary Screen | AID 720542, 2013 | AlphaScreen AMA1-biotinylated RON2 peptide binding | Potency, µM (titrated, usually from 58.2 µM), inactives show top-dose activity change, negative = inhibition, most hits filed as inhibitors | 360,000 compounds, 0.2% hits | Plasmodium falciparum AMA1 (3D7) - RON2 peptide interaction;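 further: 0% = vehicle wells and -100% = peptide control; nearly all actives have a fitted effect of over 45% in size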
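AMA1 (3D7) with his tag at 25 nM final met compounds first, then biotinylated RON2 peptide at 25 nM; detection used donor plus acceptor beads, 10 µg/mL apiece, read by AlphaScreen after 30 min at room temperature.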
Pf growth 48h – Primary qHTS for delayed death inhibitors of the malarial parasite plastid, 48 hour incubation; P. falciparum luciferase growth in erythrocytes, 48 h; Potency, µM (highest dose often 28.7 µM), inactives show top-dose activity change, negative = inhibition, usual class: inhibitors; 310,000 compounds, 5.9% hits
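First compound was added to culture medium, then infected red cells at 0.1% parasitemia and 2% hematocrit (final). After incubation at 37 C under 5% CO2, luciferase detection reagent was dispensed and light output recorded.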
VACV Venus inh – qHTS for Stage-Specific Inhibitors of Vaccinia Orthopoxvirus: Venus Reporter Primary qHTS; Vaccinia virus Venus reporter expression, fluorescence; Potency, µM (titrated, usually from 36.5 µM), without a hit: at the top dose activity change, negative = inhibition, hits mostly inhibitors; 330,000 compounds, 0.46% hits; calls by dose curve; tested in A549 cells; further: nearly all actives have a fitted effect of over 30% in size
Pf growth 96h – Primary qHTS for delayed death inhibitors of the malarial parasite plastid, 96 hour incubation | P. falciparum luciferase reporter growth, 96 h | Potency, µM (series often up to 28.7 µM), inactives show at the highest dose activity change, negative = inhibition, usual class: inhibitors | 320,000 compounds, 6.9% hits | AID 504834, 2011
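P. falciparum expressing integrated firefly luciferase, in erythrocytes at 2% hematocrit, 0.05% parasitemia, incubated with compounds 96 h at 37 C, 5% CO2. Growth inhibition read as loss of luminescence; two-generation exposure targets delayed-death apicoplast inhibitors.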
* marks the source's active call; other numbers are inactive results; i = inactive; u = inconclusive; x = not tested or not shown; [ ] = remark or other dose. In the library only some 8.7% were active in any assay of this set; here they are far more common. Unless noted, the call rests on the fitted dose curve; in most records, active means well fitted curve in the direction sought with a large enough effect; inconclusive means small, poorly fitted or top-dose-only effect, or another doubt; inactive means no such curve, though single readings can be large; an effect the other way counts as inactive or inconclusive. Unless noted, on the % scale 0 is the no-effect control and ±100 the full control effect; potency means the concentration at half of the fitted maximal effect.

SMILES	VACV mCherry inh	AMA1-RON2 inh	Pf growth 48h	VACV Venus inh	Pf growth 96h
CN(C)S(=O)(=O)N1CCC(n2cnc3cccnc32)CC1	-5%	x	x	0%	x
CCOc1ccc(NC(=O)NCc2ccc3c(c2)CCN3C(C)=O)cc1	i	x	x	-9%	x
O=C(c1cc(-c2ccccc2Cl)nc2ccccc12)N1CCC1	-5%	-12%	-11%	-1%	-7%
CCOC(=O)Cc1nnc(Nc2ccc(C)cc2)c2ccccc12	x	-13%	-6%	u	10µM*
CCCCC(=O)NC(NC(=O)CCCC)c1ccc(OCC(C)C)c(OC)c1	-19%	6%	7%	-20%	-3%
Cc1ccc(C(=O)Nc2cc(Cl)ccc2OC(=O)c2ccc(C)cc2)cc1	x	x	u	x	0.47µM*
CC(C)(C)C(=O)Nc1ccc2nc(SCC(=O)N3CCc4ccccc43)sc2c1	i	x	x	-15%	x
Cn1c(=O)c2c(SCC(=O)NCc3ccco3)nc(-c3ccccc3F)nc2n(C)c1=O	0%	x	x	-13%	x
C(=N\Nc1nc2ccccc2[nH]1)/c1ccccn1	x	27%	-41%	x	342%
CCOC(=O)c1ccccc1NC(=O)Cn1c(=O)n(Cc2nc(C)no2)c(=O)c2ccccc21	-12%	x	x	-11%	x
COc1ccc(-c2cc(-c3ccccc3)c(C#N)c(SCC(=O)Nc3ncc(C)s3)n2)cc1	-23%	10%	13µM*	-7%	-13%
CCCCN1C(=O)C(O)(CC(=O)c2ccc(C(C)(C)C)cc2)c2ccccc21 (configuration not stated)	-9%[7.34 µM]	x	x	-6%[7.34 µM]	x
O=C(OCc1cc(=O)n2nc(-c3cccs3)sc2n1)c1ccccc1Cl	-9%	x	x	7%	x
COc1ccc(-n2nc3c(N4CCC(C(=O)NCc5cccc(F)c5)CC4)nnc(C)c3c2C)cc1	u	x	x	28µM*	x
Cc1ccc(CNC(=O)C(C)n2c(=O)cc(C(F)(F)F)c3c(C)nn(C)c32)cc1 (configuration not stated)	-13%	x	x	-7%	x
Cc1ccc(C)c(CSc2nnc(C)n3c2cc2sccc23)c1	-10%	x	x	-10%	x
Cc1ccccc1NC(=S)N(Cc1cccnc1)Cc1ccco1	-3%	3%	u	-5%	1.9µM*
CCCOc1cccc(-c2nn(-c3ccccc3)cc2/C=C(\C#N)C(=O)NCCCn2ccnc2)c1	-2%	29%	2.1µM*	-11%	10µM*
O=C(NCc1ccc(CNC(=O)c2ccco2)cc1)c1ccco1	x	-8%	-3%	x	12µM*
O=C(CSc1nnc(CCc2nc3ccccc3[nH]2)n1-c1ccccc1)NCc1ccccc1	x	3%	u	-15%	10µM*
CC1CCCCN1c1nnc(NC(=O)Nc2ccccc2F)s1 (configuration not stated)	-10%	x	x	-7%	x
C=CCNC(=O)c1ccccc1NS(=O)(=O)c1ccc(SC)cc1	i	2%	-9%	-8%	x
C=CCn1c(SCC(=O)NC23CC4CC(CC(C4)C2)C3)nc2cc(C(=O)O)ccc2c1=O	i	20%	2.9µM*	-14%	4.7µM*
CC1=C(/C=C/C(C)=C/C=C/C(C)=C/C(=O)O)C(C)(C)CCC1O (configuration not stated)	-3%	x	x	-14%	x
OCC(O)COc1cccc2ccccc12 (configuration not stated)	i	x	x	-2%	x
CCOC(C[n+]1c(-c2ccccc2)cc(C)cc1-c1ccccc1)OCC	u	12%	1.5µM*	-8%	1.5µM*
O=C(CSc1nnc(-c2cccc(Br)c2)o1)NCC1CCCO1 (configuration not stated)	u	-20%	x	14µM*	x
CCOC(=O)c1ccc(NC(=O)CCC(=O)N2CCSc3ccccc32)cc1	-15%	x	x	-8%	x

From PubChem
